The source made the active and inactive calls. Rule for the calls: active = hit-call score of the fitted dose curve at least 0.9, where 1 is the maximum; inactive = score below 0.9.

What all share (details): mRNA level, 48 h; actives raise or lower the signal
Read-out in assay [1]: Cyclin D2 (CCND2), CCND2 (gene 894)
Put plainly: LTEA_HepaRG_CCND2: Life Technologies and Expression Analysis (LTEA) Assay for Cyclin D2 (CCND2) using HepaRG (AID 2283449).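 Note: CCND2 transcript measured by TaqMan qRT-PCR and normalised to three housekeeping genes.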 In a few lines: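 In this HepaRG study, an eight-point concentration series (max 100 uM, 0.5% DMSO) is applied for 48 h. CCND2 mRNA change is derived by qRT-PCR normalised to ACTB, GAPDH and POLR2A.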

Read-out in assay [2]: Cyclin Dependent Kinase Inhibitor 1A (CDKN1A), CDKN1A (gene 1026)
Put plainly: LTEA_HepaRG_CDKN1A: Life Technologies and Expression Analysis (LTEA) Assay for Cyclin Dependent Kinase Inhibitor 1A (CDKN1A) using HepaRG (AID 2283450). In a few lines: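 Read-out is CDKN1A mRNA by TaqMan qRT-PCR, normalized to three housekeeping genes and fitted in both directions against the DMSO baseline. Human HepaRG cells were treated 48 h with test chemicals up to 100 uM in half-log steps, 0.5% DMSO.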

Read-out in assay [3]: Cyclin D1 (CCND1), CCND1 (gene 595)
The assay can be described thus: LTEA_HepaRG_CCND1: Life Technologies and Expression Analysis (LTEA) Assay for Cyclin D1 (CCND1) using HepaRG (AID 2283451).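 For AC50: differentiated human HepaRG liver cells in serum-free induction medium; TaqMan qRT-PCR transcript level normalised to ACTB GAPDH and POLR2A housekeeping genes.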 In short, it runs like this: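 HepaRG plated 48 h, medium switched to serum-free induction medium, chemicals added in duplicate (top 100 uM, half-log steps, 0.5% DMSO) for 48 h, cells lysed, RNA measured by TaqMan qRT-PCR.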

Read-out in assay [4]: catalase (CAT), CAT (gene 847)
The assay can be described thus: LTEA_HepaRG_CAT: Life Technologies and Expression Analysis (LTEA) Assay for catalase (CAT) using HepaRG (AID 2283452).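 For AC50: TaqMan qRT-PCR signal normalized to ACTB GAPDH and POLR2A housekeeping genes.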 In short, it runs like this: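 Differentiated HepaRG cells in serum-free induction medium were dosed 48 h in duplicate, eight half-log concentrations from 100 uM in 0.5% DMSO. Transcript measured by TaqMan qRT-PCR, normalised to ACTB/GAPDH/POLR2A, fitted bidirectionally against DMSO.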

Read-out in assay [5]: flavin-containing dimethylaniline monooxygenases 3 (FMO3), FMO3 (gene 2328)
Put plainly: LTEA_HepaRG_FMO3: Life Technologies and Expression Analysis (LTEA) Assay for flavin-containing dimethylaniline monooxygenases 3 (FMO3) using HepaRG (AID 2283453). In short, it runs like this:
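FMO3 transcript quantified by TaqMan qRT-PCR against three housekeeping genes after 48 h chemical exposure of HepaRG cells. Eight-point half-log series, top 100 uM, 0.5% DMSO vehicle; phenobarbital 1mM induction control; up- or down-regulation fitted.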

Read-out in assay [6]: Cytochrome P450 (CYP1A1), CYP1A1 (gene 1543)
The assay can be described thus: LTEA_HepaRG_CYP1A1: Life Technologies and Expression Analysis (LTEA) Assay for Cytochrome P450 (CYP1A1) using HepaRG (AID 2283454). In short, it runs like this: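 HepaRG, 48 h post-plating switched to serum-free induction medium; 8-pt conc-response (top 100 uM, half-log, 0.5% DMSO), duplicates, 48 h. Lysis in RLT, TaqMan qRT-PCR for CYP1A1; gain or loss vs DMSO.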

Read-out in assay [7]: CFLAR gene, CFLAR (gene 8837)
The assay can be described thus: LTEA_HepaRG_CFLAR: Life Technologies and Expression Analysis (LTEA) Assay for CFLAR gene using HepaRG (AID 2283455). In short, it runs like this: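 Gain- or loss-of-signal changes in CFLAR transcript were fitted bidirectionally relative to 0.5% DMSO. Cells (HepaRG, duplicate wells) were dosed for 48 h across eight half-log concentrations topping at 100 uM; quantitation by TaqMan qRT-PCR.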

Read-out in assay [8]: Forkhead box O1 (FOXO1), FOXO1 (gene 2308)
The assay can be described thus: LTEA_HepaRG_FOXO1: Life Technologies and Expression Analysis (LTEA) Assay for Forkhead box O1 (FOXO1) using HepaRG (AID 2283456). In short, it runs like this:
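Using one lot of HepaRG hepatic cells kept in 0.5% DMSO, the team applied test chemicals in duplicate, half-log dilutions from 100 uM, for 48 h. Expression, normalised to ACTB/GAPDH/POLR2A, was compared with vehicle in either direction.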

Read-out in assay [9]: growth arrest and DNA damage 45 (GADD45A), GADD45A (gene 1647)
The assay can be described thus: LTEA_HepaRG_GADD45A: Life Technologies and Expression Analysis (LTEA) Assay for growth arrest and DNA damage 45 (GADD45A) using HepaRG (AID 2283458). In a few lines:
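Transcript induction or loss, quantified by TaqMan qRT-PCR against three housekeeping genes, is the read-out. HepaRG cells received chemicals for 48 h across eight half-log concentrations from 100 uM in 0.5% DMSO; gain and loss fitted relative to DMSO.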

Read-out in assay [10]: Forkhead box O3 (FOXO3), FOXO3 (gene 2309)
The assay can be described thus: LTEA_HepaRG_FOXO3: Life Technologies and Expression Analysis (LTEA) Assay for Forkhead box O3 (FOXO3) using HepaRG (AID 2283459). In a few lines:
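Gene-expression endpoint: FOXO3 transcript level by qRT-PCR in HepaRG cultures treated 48 h with chemicals up to 100 uM (half-log, 0.5% DMSO vehicle).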

Read-out in assay [11]: ABC Transporter (ABCB1), ABCB1 (gene 5243)
Put plainly: LTEA_HepaRG_ABCB1: Life Technologies and Expression Analysis (LTEA) Assay for ABC Transporter (ABCB1) using HepaRG (AID 2283460). In short, it runs like this: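 Human liver HepaRG line treated 48 h with up to 100 uM compound (eight half-log points, 0.5% DMSO); ABCB1 mRNA change fitted bidirectionally against DMSO controls.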

Read-out in assay [12]: growth arrest and DNA damage 45 (GADD45B), GADD45B (gene 4616)
Put plainly: LTEA_HepaRG_GADD45B: Life Technologies and Expression Analysis (LTEA) Assay for growth arrest and DNA damage 45 (GADD45B) using HepaRG (AID 2283461). In short, it runs like this:
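HepaRG, ~100,000 cells/well, 48 h plating; serum-free induction medium; cpd 100 uM top, half-log x8, 0.5% DMSO, duplicate, 48 h; lysis in RLT, RNA isolation, qRT-PCR; norm ACTB/GAPDH/POLR2A; bidirectional fit vs DMSO.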

Read-out in assay [13]: ABC Transporter (ABCC3), ABCC3 (gene 8714)
The assay can be described thus: LTEA_HepaRG_ABCC3: Life Technologies and Expression Analysis (LTEA) Assay for ABC Transporter (ABCC3) using HepaRG (AID 2283462). In short, it runs like this: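 Human HepaRG, 48 h dosing, 8-pt half-log series from 100 uM, 0.5% DMSO vehicle, duplicates. ABCC3 mRNA by TaqMan qRT-PCR, housekeeping-normalized; bidirectional curve fit vs DMSO.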

Read-out in assay [14]: ABC Transporter (ABCB11), ABCB11 (gene 8647)
The assay can be described thus: LTEA_HepaRG_ABCB11: Life Technologies and Expression Analysis (LTEA) Assay for ABC Transporter (ABCB11) using HepaRG (AID 2283463). In short, it runs like this: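 Using HepaRG cultures held in 0.5% DMSO, chemicals were tested at half-log dilutions from 100 uM for 48 h. Induction or suppression of ABCB11 mRNA, normalized to ACTB, GAPDH and POLR2A, was fitted bidirectionally against vehicle.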

Read-out in assay [15]: ABC Transporter (ABCC2), ABCC2 (gene 1244)
The assay can be described thus: LTEA_HepaRG_ABCC2: Life Technologies and Expression Analysis (LTEA) Assay for ABC Transporter (ABCC2) using HepaRG (AID 2283464). In short, it runs like this:
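HepaRG, 48 h post-plating; serum-free induction medium; cpd 8-pt, 100 uM top, half-log, 0.5% DMSO, duplicate, 48 h. Readout: ABCC2 mRNA by qRT-PCR, norm. ACTB/GAPDH/POLR2A. Bidirectional fit vs DMSO baseline.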

Read-out in assay [16]: Broad substrate specificity ATP-binding cassette transporter ABCG2 (Homo sapiens) (UniProt Q9UNQ0)
The assay can be described thus: LTEA_HepaRG_ABCG2: Life Technologies and Expression Analysis (LTEA) Assay for ABC Transporter (ABCG2) using HepaRG (AID 2283465). In short, it runs like this: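 Gene expression of ABCG2 in HepaRG liver cells is quantified by qRT-PCR following 48 h exposure across an eight-point series topping at 100 uM. Values come from bidirectional fitting relative to DMSO vehicle.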

Read-out in assay [17]: ATP-citrate lyase (ACLY), ACLY (gene 47)
Put plainly: LTEA_HepaRG_ACLY: Life Technologies and Expression Analysis (LTEA) Assay for ATP-citrate lyase (ACLY) using HepaRG (AID 2283466). In short, it runs like this:
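ACLY expression changes in human HepaRG liver cells are quantified by qRT-PCR after 48 h exposure to test chemicals (maximum 100 uM, half-log steps). Values are fitted in both directions relative to 0.5% DMSO vehicle.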

Read-out in assay [18]: Peroxisomal acyl-coenzyme A oxidase 1 (ACOX1) gene, ACOX1 (gene 51)
Put plainly: LTEA_HepaRG_ACOX1: Life Technologies and Expression Analysis (LTEA) Assay for Peroxisomal acyl-coenzyme A oxidase 1 (ACOX1) gene using HepaRG (AID 2283467). In short, it runs like this:
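Human HepaRG hepatic cultures, 48 h treatment with test chemicals up to 100 uM. ACOX1 expression read by qRT-PCR relative to 0.5% DMSO vehicle.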

Read-out in assay [19]: Alkaline Phosphatase, Placental (ALPP) gene, ALPP (gene 250)
Put plainly: LTEA_HepaRG_ALPP: Life Technologies and Expression Analysis (LTEA) Assay for Alkaline Phosphatase, Placental (ALPP) gene using HepaRG (AID 2283468). In a few lines: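 HepaRG, 48 h plating then 48 h dosing, serum-free induction medium, 0.5% DMSO. 8 conc, half-log, max 100 uM, duplicates. Endpoint: ALPP transcript by qRT-PCR, housekeeping-normalized; gain or loss fitted vs DMSO.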

Chain of Broad substrate specificity ATP-binding cassette transporter ABCG2 (Homo sapiens) (Q9UNQ0 whole entry, looked up): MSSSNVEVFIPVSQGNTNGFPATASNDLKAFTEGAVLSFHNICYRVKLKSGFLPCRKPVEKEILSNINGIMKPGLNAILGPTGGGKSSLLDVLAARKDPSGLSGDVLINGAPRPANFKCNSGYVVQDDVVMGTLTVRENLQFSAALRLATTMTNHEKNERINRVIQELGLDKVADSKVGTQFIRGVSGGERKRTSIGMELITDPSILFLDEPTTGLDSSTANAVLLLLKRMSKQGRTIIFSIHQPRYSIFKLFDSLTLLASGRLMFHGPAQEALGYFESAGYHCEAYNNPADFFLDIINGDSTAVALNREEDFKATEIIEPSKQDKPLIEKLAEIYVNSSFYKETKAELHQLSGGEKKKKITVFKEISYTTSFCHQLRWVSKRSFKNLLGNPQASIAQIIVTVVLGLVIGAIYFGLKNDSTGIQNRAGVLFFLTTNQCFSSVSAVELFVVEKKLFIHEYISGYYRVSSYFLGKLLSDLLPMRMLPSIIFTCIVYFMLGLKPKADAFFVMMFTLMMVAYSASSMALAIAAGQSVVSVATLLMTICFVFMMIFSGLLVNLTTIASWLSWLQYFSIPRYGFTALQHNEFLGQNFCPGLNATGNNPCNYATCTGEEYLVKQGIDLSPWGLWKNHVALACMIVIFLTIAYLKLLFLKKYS

On to `CCNc1cccc(C)c1`, for which the call in assay [1], in assay [2], in assay [3], in assay [4], in [5] and in assay [7] was inactive. Moreover, the compound was called inactive in [8], in [9], in assay [10], in [11], in assay [12] and in [13]. Further, the outcome in assay [14], in assay [15], in assay [16], in assay [17], in [18] and in [19] was inactive. The AC50 in [6] is 50 µM (active).
For `CC1(C)CC(N=C=O)CC(C)(CN=C=O)C1` (stereo not drawn), the call in assay [1], in assay [2], in [3], in assay [4], in [5] and in assay [6] was inactive. Also, the call in assay [7], in assay [8], in [9], in assay [10], in [11] and in assay [12] was inactive. For the same compound, the compound was called inactive in assay [13], in assay [15], in assay [16], in [17], in assay [18] and in assay [19]. Also, in assay [14], the AC50 is 50 µM (active).
Turning to `CNC(=O)[C@H]1O[C@@H](n2cnc3c(NCc4cc(Cl)ccc4OCc4cc(C)no4)ncnc32)[C@H](O)[C@@H]1N`, the compound was called inactive in assay [1], in assay [2], in assay [3], in assay [4], in assay [5] and in assay [6]. The compound was classed as inactive in assay [7], in assay [8], in [9], in assay [10], in assay [11] and in [12]. Also, the outcome in assay [13], in [14], in assay [15], in [16], in assay [17] and in assay [18] was inactive. Also, in assay [19], the compound was called inactive.
Turning to `COCCOC[C@H](CC1(C(=O)NC2CCC(C(=O)O)CC2)CCCC1)C(=O)Oc1ccc2c(c1)CCC2` (stereo partly drawn), the compound was called inactive in assay [1], in assay [2], in assay [4], in assay [5], in assay [6] and in assay [7]. Also, the outcome in assay [8], in [9], in assay [10], in assay [11], in assay [12] and in [13] was inactive. Moreover, the result in [14], in assay [15], in [16], in assay [17], in assay [18] and in assay [19] was inactive. Besides, the AC50 in assay [3] is 0.204 µM (active).
`Cc1ccc(C)c(C)c1`: the compound was classed as inactive in assay [1], in [2], in [3], in [4], in assay [5] and in [6]. The compound was called inactive in assay [7], in [8], in [9], in assay [10], in assay [11] and in assay [12]. Moreover, the compound was classed as inactive in [13], in [14], in [15], in assay [16], in [17] and in assay [18]. Further, the call in [19] was inactive.
`CCCCCCCC=O`: the call in assay [1], in assay [2], in [3], in assay [5], in [7] and in assay [8] was inactive. For the same compound, the result in [9], in [10], in [12], in assay [13], in assay [14] and in assay [15] was inactive. Also, the outcome in assay [16], in assay [17], in assay [18] and in [19] was inactive. Besides, the AC50 in assay [4] was 1.44 µM (active); in [6] it was 50 µM (active).

Source of the values: PubChem BioAssay (EPA / NIEHS).
